Reference: the supplement of paper PMC11732987, “Enantioselective OTUD7B fragment discovery through chemoproteomics screening and high-throughput optimisation” (Communications Chemistry, 2025)

Columns and labels:
Assay in all cases: log2 ratio of Biotin-Ahx-Ub-VS probe labelling (fragment/DMSO); higher = less target engagement (more negative = stronger competition), active = hit call of the paper (q ≤ 0.05, log2 ratio ≤ -1)
Details in all cases: compound concentration: 200 uM; treatment time: 3 h
[1] = target: T1, OTUD6B (UniProt Q8N6M0)
T1 sequence (whole entry): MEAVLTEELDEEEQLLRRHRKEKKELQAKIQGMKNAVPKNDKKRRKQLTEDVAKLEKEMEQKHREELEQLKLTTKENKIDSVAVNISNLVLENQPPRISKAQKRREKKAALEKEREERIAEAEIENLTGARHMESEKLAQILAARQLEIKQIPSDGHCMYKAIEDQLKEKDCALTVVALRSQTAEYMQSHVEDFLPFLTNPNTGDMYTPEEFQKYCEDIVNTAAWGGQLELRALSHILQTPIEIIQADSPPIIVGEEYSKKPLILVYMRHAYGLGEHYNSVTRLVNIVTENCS
Outline: (§1)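 In triplicate, 495 µg of HEK293T lysate per sample was incubated with fragment at 200 µM or vehicle for 3 h. Biotin-Ahx-Ub-VS was then added to 0.5 µM final for 1 h, and labelled DUBs were captured with NeutrAvidin, digested with LysC and trypsin, and measured by diaPASEF LC-MS/MS. Data are average log2 fragment/vehicle ratios by unpaired t-test from global-median-normalised Spectronaut label-free quantities, restricted to proteins with ≥2 unique peptides.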

[2] = target: T2, OTUD7B (UniProt Q6GQQ9)
T2 sequence (whole entry): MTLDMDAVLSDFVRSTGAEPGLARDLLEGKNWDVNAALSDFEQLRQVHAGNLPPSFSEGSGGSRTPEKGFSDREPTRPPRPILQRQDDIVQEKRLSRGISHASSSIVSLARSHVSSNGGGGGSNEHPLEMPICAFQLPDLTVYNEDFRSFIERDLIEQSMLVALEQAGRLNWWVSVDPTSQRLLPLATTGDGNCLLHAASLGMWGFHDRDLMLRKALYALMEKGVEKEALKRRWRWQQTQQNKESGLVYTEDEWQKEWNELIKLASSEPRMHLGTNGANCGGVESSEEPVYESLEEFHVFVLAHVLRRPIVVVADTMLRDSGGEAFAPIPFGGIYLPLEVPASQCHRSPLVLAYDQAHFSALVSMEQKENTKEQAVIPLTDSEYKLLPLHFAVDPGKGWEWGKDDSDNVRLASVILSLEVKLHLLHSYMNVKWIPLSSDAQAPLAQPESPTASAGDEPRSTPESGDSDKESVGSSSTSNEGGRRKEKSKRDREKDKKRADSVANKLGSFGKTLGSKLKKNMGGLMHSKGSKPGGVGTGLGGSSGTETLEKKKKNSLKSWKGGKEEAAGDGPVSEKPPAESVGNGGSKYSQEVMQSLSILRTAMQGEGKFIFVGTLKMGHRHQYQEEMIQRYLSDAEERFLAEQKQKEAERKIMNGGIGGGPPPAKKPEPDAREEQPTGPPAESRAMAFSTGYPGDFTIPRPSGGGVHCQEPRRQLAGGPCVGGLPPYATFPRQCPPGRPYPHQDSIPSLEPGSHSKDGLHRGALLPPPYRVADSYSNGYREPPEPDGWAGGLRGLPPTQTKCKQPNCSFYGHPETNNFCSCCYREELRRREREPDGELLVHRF
Outline: as §1

[3] = target: PRPF8 (UniProt Q6P2Q9)
Outline: as §1

[4] = target: T3, PSMD7 (UniProt P51665)
T3 sequence (whole entry): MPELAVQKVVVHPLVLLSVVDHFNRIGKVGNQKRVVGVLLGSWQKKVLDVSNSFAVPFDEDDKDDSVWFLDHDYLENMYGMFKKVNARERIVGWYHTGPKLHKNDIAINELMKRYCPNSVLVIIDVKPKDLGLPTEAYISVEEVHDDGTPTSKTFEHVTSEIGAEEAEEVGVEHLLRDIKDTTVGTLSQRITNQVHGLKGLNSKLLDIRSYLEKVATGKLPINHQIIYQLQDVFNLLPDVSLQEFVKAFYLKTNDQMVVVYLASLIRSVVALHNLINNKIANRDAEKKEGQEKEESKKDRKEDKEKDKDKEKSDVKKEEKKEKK
Outline: as §1

[5] = target: UCHL1 (UniProt P09936)
Outline: as §1

[6] = target: T4, UCHL3 (UniProt P15374)
T4 sequence (whole entry): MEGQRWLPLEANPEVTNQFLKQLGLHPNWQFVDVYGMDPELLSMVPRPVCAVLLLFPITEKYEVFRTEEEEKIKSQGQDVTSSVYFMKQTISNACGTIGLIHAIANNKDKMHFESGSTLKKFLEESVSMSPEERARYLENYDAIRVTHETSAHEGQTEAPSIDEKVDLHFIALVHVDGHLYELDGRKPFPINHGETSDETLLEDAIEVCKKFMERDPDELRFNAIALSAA
Outline: as §1

[7] = target: T5, UCHL5 (UniProt Q9Y5K5)
T5 sequence (whole entry): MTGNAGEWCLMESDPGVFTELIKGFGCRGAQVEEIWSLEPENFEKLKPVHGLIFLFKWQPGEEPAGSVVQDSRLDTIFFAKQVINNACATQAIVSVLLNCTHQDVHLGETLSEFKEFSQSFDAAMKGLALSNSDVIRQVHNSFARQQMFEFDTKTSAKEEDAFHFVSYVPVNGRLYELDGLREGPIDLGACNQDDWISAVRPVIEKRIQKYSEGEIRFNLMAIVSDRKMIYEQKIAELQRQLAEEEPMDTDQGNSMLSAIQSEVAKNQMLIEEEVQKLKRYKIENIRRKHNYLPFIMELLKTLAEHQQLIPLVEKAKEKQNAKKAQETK
Outline: as §1

[8] = target: USP10 (UniProt Q14694)
Outline: as §1

[9] = target: T6, USP15 (UniProt Q9Y4E8)
T6 sequence (whole entry): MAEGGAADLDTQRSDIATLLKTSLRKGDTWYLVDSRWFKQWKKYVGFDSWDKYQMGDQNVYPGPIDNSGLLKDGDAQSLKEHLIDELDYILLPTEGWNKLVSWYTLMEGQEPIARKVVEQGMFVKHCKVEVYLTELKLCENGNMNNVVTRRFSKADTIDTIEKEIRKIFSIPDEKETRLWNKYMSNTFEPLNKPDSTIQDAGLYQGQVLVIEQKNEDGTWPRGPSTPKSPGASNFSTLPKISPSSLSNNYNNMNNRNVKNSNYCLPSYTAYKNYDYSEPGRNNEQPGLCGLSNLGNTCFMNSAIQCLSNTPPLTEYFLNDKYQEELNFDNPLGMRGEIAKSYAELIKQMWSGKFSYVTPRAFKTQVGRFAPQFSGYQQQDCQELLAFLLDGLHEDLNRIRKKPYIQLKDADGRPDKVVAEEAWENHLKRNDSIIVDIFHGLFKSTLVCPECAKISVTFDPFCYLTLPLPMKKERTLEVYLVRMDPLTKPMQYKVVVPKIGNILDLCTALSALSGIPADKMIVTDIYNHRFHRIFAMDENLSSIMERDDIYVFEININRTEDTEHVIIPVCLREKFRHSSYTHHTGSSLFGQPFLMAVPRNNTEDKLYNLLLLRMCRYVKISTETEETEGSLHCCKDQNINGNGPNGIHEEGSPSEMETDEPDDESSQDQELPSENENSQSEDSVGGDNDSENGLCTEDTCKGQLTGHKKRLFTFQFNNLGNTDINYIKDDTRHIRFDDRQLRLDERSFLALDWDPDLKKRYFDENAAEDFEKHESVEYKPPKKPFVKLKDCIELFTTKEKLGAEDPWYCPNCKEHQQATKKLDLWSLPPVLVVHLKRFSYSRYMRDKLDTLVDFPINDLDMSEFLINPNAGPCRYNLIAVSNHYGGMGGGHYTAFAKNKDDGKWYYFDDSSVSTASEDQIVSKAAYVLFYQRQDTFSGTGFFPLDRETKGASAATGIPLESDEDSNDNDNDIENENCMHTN
Outline: as §1

[10] = target: USP16 (UniProt Q9Y5T5)
Outline: as §1

Measured: log2 ratio of Biotin-Ahx-Ub-VS probe labelling

Chain of UCHL1 (P09936 whole entry, looked up): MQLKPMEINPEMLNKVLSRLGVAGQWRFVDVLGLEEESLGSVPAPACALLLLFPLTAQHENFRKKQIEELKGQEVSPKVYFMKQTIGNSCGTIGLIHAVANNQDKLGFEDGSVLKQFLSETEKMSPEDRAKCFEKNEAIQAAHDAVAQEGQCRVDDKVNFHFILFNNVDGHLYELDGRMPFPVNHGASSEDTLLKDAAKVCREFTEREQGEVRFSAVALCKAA
Chain of USP16 (Q9Y5T5 whole entry, looked up): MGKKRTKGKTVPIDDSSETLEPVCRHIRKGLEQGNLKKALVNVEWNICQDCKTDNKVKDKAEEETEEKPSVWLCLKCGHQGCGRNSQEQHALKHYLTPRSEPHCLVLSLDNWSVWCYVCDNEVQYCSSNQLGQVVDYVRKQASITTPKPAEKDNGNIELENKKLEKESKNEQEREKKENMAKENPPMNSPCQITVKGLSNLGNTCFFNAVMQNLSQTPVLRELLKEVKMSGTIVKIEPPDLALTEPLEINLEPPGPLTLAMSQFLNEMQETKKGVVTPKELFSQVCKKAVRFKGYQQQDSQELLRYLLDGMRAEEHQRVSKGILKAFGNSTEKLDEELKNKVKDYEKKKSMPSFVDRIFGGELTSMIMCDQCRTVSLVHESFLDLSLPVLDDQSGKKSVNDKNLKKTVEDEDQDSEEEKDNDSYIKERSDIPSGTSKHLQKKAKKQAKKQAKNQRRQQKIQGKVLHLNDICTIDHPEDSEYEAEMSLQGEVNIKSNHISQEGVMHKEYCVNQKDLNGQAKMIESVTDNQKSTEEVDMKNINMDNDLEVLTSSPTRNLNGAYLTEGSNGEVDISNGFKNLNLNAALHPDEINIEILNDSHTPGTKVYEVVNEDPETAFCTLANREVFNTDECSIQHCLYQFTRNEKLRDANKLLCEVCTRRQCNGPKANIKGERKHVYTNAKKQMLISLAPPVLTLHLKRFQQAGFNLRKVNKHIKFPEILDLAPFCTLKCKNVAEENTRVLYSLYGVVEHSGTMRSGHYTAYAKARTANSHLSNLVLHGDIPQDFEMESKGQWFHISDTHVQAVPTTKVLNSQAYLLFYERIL
Chain of USP10 (Q14694 whole entry): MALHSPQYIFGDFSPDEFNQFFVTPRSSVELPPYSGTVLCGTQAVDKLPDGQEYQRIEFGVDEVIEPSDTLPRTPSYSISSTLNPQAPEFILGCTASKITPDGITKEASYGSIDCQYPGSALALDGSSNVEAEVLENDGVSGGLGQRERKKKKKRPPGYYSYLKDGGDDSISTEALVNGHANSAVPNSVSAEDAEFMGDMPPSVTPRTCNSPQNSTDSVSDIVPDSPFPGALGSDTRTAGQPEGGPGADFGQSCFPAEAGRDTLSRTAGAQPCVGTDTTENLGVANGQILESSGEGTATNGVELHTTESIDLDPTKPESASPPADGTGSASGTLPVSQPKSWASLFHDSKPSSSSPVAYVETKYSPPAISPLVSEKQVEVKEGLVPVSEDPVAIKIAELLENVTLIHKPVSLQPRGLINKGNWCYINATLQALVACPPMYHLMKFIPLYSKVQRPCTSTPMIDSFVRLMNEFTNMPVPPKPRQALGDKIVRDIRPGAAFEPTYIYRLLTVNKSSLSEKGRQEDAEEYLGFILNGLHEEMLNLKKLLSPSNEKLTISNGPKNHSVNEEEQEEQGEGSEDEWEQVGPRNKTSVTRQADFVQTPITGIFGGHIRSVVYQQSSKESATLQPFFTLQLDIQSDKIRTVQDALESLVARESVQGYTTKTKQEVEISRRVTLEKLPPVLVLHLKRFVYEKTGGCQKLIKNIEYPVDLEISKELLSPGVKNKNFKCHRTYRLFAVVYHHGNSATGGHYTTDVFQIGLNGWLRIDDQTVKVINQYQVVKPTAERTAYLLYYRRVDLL

Cc1noc(N2CCN(C(=O)CCl)CC2)n1.Cl
inactive: [1] -0.229 | [2] -0.413 | [3] -0.079 | [4] 0.128 | [6] 0.0214 | [7] -0.188 | [8] -0.076 | [9] -0.285 | [10] 0.132
active: [5] -1.52
